# Bioassay records (PubChem)
# KB-V1 MDR tox: kills drug-selected multidrug resistant KB-V1 cells; Potency, µM (highest dose often 46.1 µM), hits mostly cytotoxic; 400,000 tested, 3.4% active; KB-V1 MDR cells viability, CellTiter-Glo, 72 h; note: nearly all actives have a fitted effect of over 60% in size
#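 Luminescent ATP read-out (CellTiter-Glo, 10 min) measures survival of drug-selected KB-V1 MDR cells after 72 h, 37 degrees C compound exposure. Medium: phenol-red-free DMEM, 10% FBS. Values from fitted concentration-response curves.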
# HepG2 tox: HepG2 cytotoxicity, counter-screen for TGF-b inhibitors; HepG2 CAGA-GFP viability, ATP luminescence, 18 h; Potency, µM (series often up to 46.1 µM), actives largely listed as cytotoxic; 410,000 tested, 0.76% active
#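 HepG2 CAGA-GFP cells (1000/well, DMEM with 1% FBS) received compound, then TGF-beta at 500 pg/mL final, and were incubated 18 hours at 37 degrees C. Viability was read by CellTiter-Glo luminescence. Media-only wells were set as complete cell-killing and DMSO as no toxicity.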
# TGFb inhibitor: blocks TGF-b signaling | HepG2 CAGA-GFP TGF-b/SMAD3 reporter, GFP fluorescence, 18 h; TGF-beta stimulated, 500 pg/mL final | Potency, µM (doses to about 46.1 µM), actives largely listed as inhibitors | 410,000 tested, 1.2% active | AID 588855; note: nearly all actives have a fitted effect of over 65% in size
#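 Cell-based qHTS in HEPG2 carrying a CAGA-GFP Smad reporter; compounds added before 500 pg/mL final TGF-beta, 18 h incubation at 37 degrees C, GFP fluorescence quantified per cell by imaging cytometry.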
# ATXN viability: viability counter-screen for ATXN expression inhibitors | S2 cells (HEK-293 line with an ATXN2-luciferase reporter) viability, CellTiter-Fluor protease fluorescence, 24 h | Potency, µM (series often up to 56.7 µM), usual class: cytotoxic | 400,000 tested, 0.49% active | AID 651635; note: nearly all actives have a fitted effect of over 40% in size
# KB-3-1 tox: kills parental KB-3-1 adenocarcinoma cells. 400,000 tested, 1.4% active. KB-3-1 viability, CellTiter-Glo ATP luminescence, 72 h. Potency, µM (highest dose often 46.1 µM), hits mostly cytotoxic; note: nearly all actives have a fitted effect of over 60% in size
#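 Using CellTiter-Glo luminescence, growth of non-resistant KB-3-1 adenocarcinoma cells is assessed 72 h after pin-tool compound addition at 37 °C. Normalized responses across the concentration series yield fitted curves.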
# ATXN2 expr inh: ATXN2 expression inhibition; 360,000 tested, 0.72% active; Potency, µM (highest dose often 57 µM), most hits filed as inhibitors; HEK-293 ATXN2-luciferase reporter, luminescence, 24 h; AID 1745845; note: nearly all actives have a fitted effect of over 55% in size
#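 qHTS (up to 57 uM final) was run with 24 h compound exposure of reporter cells at 37 °C. Each well was multiplexed: SteadyGlo luminescence measured ATXN2-luciferase expression after a fluorogenic Gly-Phe-AFC viability readout (25 uM final).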
# A number is an active result; . = inactive; ? = inconclusive; / = no result given; ! = a repeat was not active. Hits are enriched below; roughly 5.9% of the tested compounds scored in any of these assays. Calls come from the whole dose curve; as a rule, active = well fitted curve in the direction sought with a large enough effect; inconclusive = small, poorly fitted or top-dose-only effect, or another doubt; inactive = no such curve, though single readings can be large; an effect the other way counts as inactive or inconclusive.
SMILES,KB-V1 MDR tox,HepG2 tox,TGFb inhibitor,ATXN viability,KB-3-1 tox,ATXN2 expr inh
COc1ccccc1-n1c(-c2ccccc2)c[n+]2c1CCc1ccccc1-2,.,.,13µM,?,3.3µM,6.7µM!
O=C(CCc1ccccc1)NCC(c1ccco1)N1CCc2ccccc21 (centres undefined),7.3µM,.,?,.,3.7µM,.
COc1nc(NC(C)(C)C)nc(Oc2ccc(=O)n(-c3ccccc3)n2)n1,20.6µM,.,.,.,.,.
O=C(O)CCCCCC(=O)NN=C1CCCC1,/,/,/,/,/,.
O=C1C[C@H]2C=CCc3cccc(c32)CN1Cc1cccc(F)c1,.,.,.,/,.,/
Cc1c(O)ccc(/C(Cc2ccc3ccccc3n2)=N\O)c1O,?,.,?,.,16µM,.
Cc1cc(-c2ccnc(-n3ncc(C(=O)N(C)Cc4nccs4)c3C)n2)c(C)s1,/,/,/,.,/,/
Cc1cccc(-n2nnnc2SCn2nnc3ccccc3c2=O)c1,13µM,.,.,.,.,.
O=C(N/N=C/c1ccc([N+](=O)[O-])s1)c1cccc(Br)c1,?,.,?,?,.,.
O=C(CSc1nnc(-c2ccccc2)c(-c2ccccc2)n1)NCc1ccco1,16µM,.,.,.,?,.
O=C1C(=O)C(c2cc(O)c(O)c(O)c2)Oc2cc(O)cc(O)c21 (centres undefined),.,.,.,/,?,/
COc1ccc(C)cc1N(C(=O)COc1ccccc1)c1nc2ccccc2s1,21µM,.,.,.,.,.
COc1cc(/C=N/OCC(=O)Nc2cc(C)cc(C)c2)ccc1OCc1ccc(Cl)cc1,20.6µM,.,?,.,?,.
O=C(C[C@H]1C[C@H](C(=O)N2CCOCC2)[C@@]2(CCC3CCCC3)c3[nH]c4cc(-c5ccco5)ccc4c3CCN2C1=O)NCCN1CCOCC1,.,.,?,/,?,?
CCC(C)n1c(=O)c2sccc2n2c(CCCC(=O)Nc3ccc(F)cc3)nnc12 (centres undefined),/,.,?,/,/,/
COc1ccc(C(=O)NC(C)c2ccccc2)cc1Br (centres undefined),.,.,.,.,.,.
COc1cc(OC)c(OC)cc1NC(=O)CC1COc2ccccc2O1 (centres undefined),14.6µM,.,.,.,.,.
CCOC(=O)c1c(CN2CCCCC2)oc2ccc(OC)cc12,9.2µM!,.,.,.,.,?
COc1ccc(NC(=O)Cn2ncc3c2-c2ccccc2OC3)cc1Cl,?,.,?,.,?,.
COCCCN1C(=O)c2[nH]nc(-c3cc(C)cc(C)c3O)c2C1c1ccc(O)c(OC)c1 (centres undefined),20.6µM,.,.,.,?,.
CCOc1nc(SCCOc2ccc(C)cc2)nc(N(C)C)n1,.,.,.,.,.,.
Cc1cc(F)ccc1-c1cc(C(=O)NCc2ccco2)[nH]n1,.,.,.,.,.,.
CC(C)(C)c1ccc(OCCn2c(CCNC(=O)C3CCCCC3)nc3ccccc32)cc1,?,.,20µM,/,?,/
CCOC(=O)c1c(-c2ccccc2)oc2ccc(NS(=O)(=O)c3ccccc3)cc12,?,.,16µM,?,.,?
Cc1cccc(N2CCN(C(=O)c3cccc(-n4c(C)nc5cccnc54)c3)CC2C)c1 (centres undefined),.,.,.,/,.,/
SMILES,KB-V1 MDR tox,HepG2 tox,TGFb inhibitor,ATXN viability,KB-3-1 tox,ATXN2 expr inh
Cc1ccc(-n2ncc3c(=O)n(CC(=O)N4CCCc5ccccc54)cnc32)cc1C,18µM,.,?,?,.,.
CCCCOc1ccc(C(=O)NNC(=S)NC(=O)CC)cc1,?,.,.,?,?,25µM
Cc1ccc(NC(=S)NC2CCSc3ccccc32)cc1C (centres undefined),.,.,15.8µM,.,?,.
O=C(NCCN1C(=O)S/C(=C\c2ccccc2F)C1=O)C1=COCCO1,9.2µM,.,.,?,?,.
Cc1ccccc1-c1noc(-c2cc3ccccc3oc2=O)n1,/,.,.,/,/,/
Cc1ccc2[nH]c(=O)c(CN(CCCO)C(C)c3nnnn3Cc3ccco3)cc2c1 (centres undefined),.,.,.,.,.,.
Cc1ccc(/C=C2\SC(=S)N(CCCC(=O)Nc3ccccn3)C2=O)cc1,?,.,.,.,?,3.2µM
Cn1cc(C(=O)NCCc2ccccc2)c(=O)c2cc(S(=O)(=O)N3CCCCCC3)ccc21,.,.,.,.,.,.
Cc1nn(Cc2c(F)c(F)c(F)c(F)c2F)c(C)c1NC(=O)c1ccc(COc2ccccc2Cl)o1,2.59µM,.,?,.,.,.
CC(=O)Nc1cccc(-c2cnc(NC(C)=O)cn2)c1,.,.,.,.,18.4µM,.
O=C1Nc2ccccc2Oc2cc(Oc3ccccc3)ccc21,.,.,?,/,.,/
O=C(C[n+]1cc(Br)cc(Br)c1)c1ccc2c(c1)CCCC2,.,.,.,/,.,/
COc1ccc(-c2nc(SCC(=O)Nc3ccc4c(c3)OCCO4)c(-c3ccc(F)cc3)[nH]2)cc1,.,.,.,?,.,.
CC12c3ccccc3C(c3ccccc31)C1C(=O)N(c3ccncc3)C(=O)C12 (centres undefined),.,.,.,.,.,.
CCCCCCCCCC[n+]1ccc(/C=C/c2c[nH]c3ccccc23)cc1,?,16µM,.,/,5.2µM,/
C(=C\c1ccnc2ccccc12)/c1ccccc1,?,.,.,/,.,/
CCn1cc(CN2CCOc3ccc(C(O)C4CCCCC4)cc3C2)c(C)n1 (centres undefined),/,/,/,.,/,/
CC(C)(C)COc1ccc(-n2cc(C(=O)O)cn2)cc1C#N,/,/,/,/,/,.
Cc1nc(-c2ccccc2)nc2[nH]ccc(=O)c12,9.2µM,.,.,.,?,.
CSc1ccc(CCNC(=O)CN2C(=O)COc3ccc(S(=O)(=O)N4CCCCCC4)cc32)cc1,?,.,?,?,?,.
CC(=O)c1sc2nc(CSc3nnnn3-c3ccccc3)[nH]c(=O)c2c1C,.,.,.,.,.,.
CCOc1ccc(OCc2ccc(C(=O)N3N=C(C(F)F)CC3(O)C(F)F)o2)cc1 (centres undefined),16µM,.,.,.,.,.
COc1ccc(OC)c(NC(=O)Cn2cnc3c(cnn3-c3ccccc3)c2=O)c1,.,.,.,?,.,.
CN(C)c1cccc(N2CCN(c3nn4c(=O)c5ccccc5nc4s3)CC2)c1,.,/,/,/,.,/
